LMNA splice mod: modulators of lamin A splicing; hit rate 0.01% among 200,000; HeLa LMNA splicing GFP/RFP minigene ratio, 48 h; Potency, µM (top dose mostly 46.1 µM), actives largely listed as inhibitors; active = well fitted inhibition curve with a large enough effect in the signal ratio, with a control signal flat, not every such curve was filed as active; inconclusive = small, poorly fitted or top-dose-only effect, or effect the other way, or a change in a side signal; the % refers to the signal ratio
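S3 HeLa cells stably expressing lamin A-EGFP splicing minigene plus DsRed2, 600 cells/well, 48 h compound exposure at 37C. Laser-scanning cytometry; analysed as GFP (500-530 nm)/RFP (575-640 nm) total intensity ratio; 0.5% DMSO vehicle.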
KinaseGlo FLuc: counter-screen: inhibitors of Kinase-Glo firefly luciferase; Potency, µM (titrated, usually from 38.3 µM), actives largely listed as inhibitors; hit rate 0.28% among 200,000; Q27757; Kinase-Glo luciferase, ATP luminescence, 8 min; also: nearly all actives have a fitted effect of over 60% in size
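Kinase-Glo luciferase light output from ATP and luciferin was measured with 10 uM ATP, within the enzyme's linear range. Buffer: 50 mM imidazole pH 7.2, 50 mM KCl, 7 mM MgCl2, 0.01% Tween 20, 0.05% BSA; luminescence read after 8 min at ambient temperature.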
IMPase Li cell: membrane-permeable IMPase blocker, potentiated with lithium | Potency, µM (top dose mostly 59.4 µM), hits mostly inhibitors | hit rate 0.35% among 210,000 | CHO-M1 cells, IP1 TR-FRET (IP-One), carbachol + lithium | AID 1457;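 also: IP1 builds up when IMPase is blocked and the TR-FRET signal falls; nearly all actives have a fitted effect of over 50% in size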
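CHO cells stably expressing M1 receptor (2000/well, cultured 16–30 h) treated 30 min at 37C with compound plus low lithium. Cytosolic IP1 by TR-FRET (665/620 ratio and 620 channel) after 10 min lysis; AC50 by Hill fit.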
ALDH1A1 block: ALDH1A1 (human) enzyme inhibition | P00352 | Purified ALDH1A1, NADH fluorescence, propionaldehyde substrate | Potency, µM (series often up to 75.3 µM), actives largely listed as inhibitors | hit rate 7.3% among 220,000 | AID 1030; active = well fitted inhibition curve with a large enough effect, not every such curve was filed as active; inconclusive = small, poorly fitted or top-dose-only effect, or another doubt; inactive = no such curve, though single readings can be large or run the other way
Target sequence (P00352 whole entry, looked up): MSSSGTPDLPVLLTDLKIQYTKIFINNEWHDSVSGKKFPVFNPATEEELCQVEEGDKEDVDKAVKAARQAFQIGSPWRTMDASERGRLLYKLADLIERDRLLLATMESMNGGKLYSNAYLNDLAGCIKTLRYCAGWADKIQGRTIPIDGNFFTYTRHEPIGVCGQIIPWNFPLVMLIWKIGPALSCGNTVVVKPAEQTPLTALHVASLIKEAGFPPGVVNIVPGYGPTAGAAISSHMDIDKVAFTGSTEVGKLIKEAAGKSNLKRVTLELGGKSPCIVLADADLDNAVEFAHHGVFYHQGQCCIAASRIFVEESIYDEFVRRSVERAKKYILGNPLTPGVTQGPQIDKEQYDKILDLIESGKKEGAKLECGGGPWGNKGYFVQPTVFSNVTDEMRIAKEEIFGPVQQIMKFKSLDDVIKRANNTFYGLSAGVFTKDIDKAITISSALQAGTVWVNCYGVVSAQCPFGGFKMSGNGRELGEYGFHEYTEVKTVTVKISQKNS
HPGD inh: blocks human HPGD enzyme activity | purified HPGD, NADH fluorescence kinetic, PGE2 substrate | Potency, µM, actives largely listed as inhibitors | AID 894 | hit rate 4.3% among 150,000 | P15428; active = well fitted inhibition curve with a large enough effect, not every such curve was filed as active; inconclusive = small, poorly fitted or top-dose-only effect, or another doubt; inactive = no such curve, though single readings can be large or run the other way
Target sequence (P15428 whole entry, looked up): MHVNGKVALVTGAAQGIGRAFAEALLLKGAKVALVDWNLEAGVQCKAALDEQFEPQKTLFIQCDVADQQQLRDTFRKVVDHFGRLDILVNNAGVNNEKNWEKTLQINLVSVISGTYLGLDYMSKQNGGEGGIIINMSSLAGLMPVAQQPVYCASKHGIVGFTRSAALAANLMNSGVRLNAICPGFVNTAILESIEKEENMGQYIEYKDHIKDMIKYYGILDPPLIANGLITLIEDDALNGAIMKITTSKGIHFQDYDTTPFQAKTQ
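NADH formation kinetics: reaction with 30 uM PGE2 and 1 mM NAD+ (final), 20 nM enzyme, Tris-HCl pH 8 with Tween 20, after 15 min compound preincubation at room temperature. Fluorescence change, last versus first of five reads.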
Numbers stand for hits; [ ] = remark or other dose. Sampled rows, rich in hits. Any-hit rate of the full collection: about 9%. Unless noted, calls follow the shape of the dose curve; as a rule, active = well fitted curve in the direction sought with a large enough effect; inconclusive = small, poorly fitted or top-dose-only effect, or another doubt; inactive = no such curve, though single readings can be large; an effect the other way counts as inactive or inconclusive.

For COc1cccc(/C=C2\SC(=S)NC2=O)c1OS(=O)(=O)c1ccc(NC(C)=O)cc1 the results were LMNA splice mod inactive, KinaseGlo FLuc inactive, IMPase Li cell inactive, ALDH1A1 block inconclusive and HPGD inh 25.1µM.
Screening CCn1nc(C)c2c(-c3ccccc3)cc(=O)n(C(C)C(=O)NCc3cccc(OC)c3)c21 (centres undefined) returned LMNA splice mod inactive.
`CCOC(=O)c1c(NC(=O)C2C3C=CC(C3)C2C(=O)O)sc2c1CC(C)(C)OC2` (centres undefined) gave KinaseGlo FLuc inactive, IMPase Li cell inactive and ALDH1A1 block inactive.
Screening CC(=O)c1ccc2c(c1)C1C=CCC1C(c1ccc(S(=O)(=O)N3CCOCC3)cc1)N2 (centres undefined) returned LMNA splice mod inconclusive, KinaseGlo FLuc inactive, IMPase Li cell inactive, ALDH1A1 block 25µM and HPGD inh inactive.
`CCCCC(=O)NC(=S)NNC(=O)c1ccc(OC)cc1` gave LMNA splice mod inconclusive, KinaseGlo FLuc inactive, IMPase Li cell inactive and ALDH1A1 block inactive.
Screening CC(=O)N1CCCc2cc(S(=O)(=O)N3CCCC(C(=O)Nc4ccc(C)c(C)c4)C3)ccc21 (centres undefined) returned LMNA splice mod inactive.
Screening COc1ccc(C(=O)NCC(=O)OCC(=O)c2ccc3c(c2)OCCO3)cc1 returned LMNA splice mod inactive, KinaseGlo FLuc inactive, IMPase Li cell inactive, ALDH1A1 block 7.94µM and HPGD inh inactive.
For CN1CCCC2(CCN(C(=O)c3cc(C(F)(F)F)cc(C(F)(F)F)c3)CC2)C1 the results were KinaseGlo FLuc inactive, IMPase Li cell inactive, ALDH1A1 block inactive and HPGD inh inactive.
COc1ccc(Nc2ncnc3c2cnn3-c2cc(Cl)ccc2C)cc1OC was read as LMNA splice mod inactive.
`COc1cc2ccccc2cc1C(=O)NC(=S)Nc1cc(C(=O)O)ccc1C` gave KinaseGlo FLuc inactive, IMPase Li cell inactive and ALDH1A1 block inactive.
For COC(=O)[C@@]1(Cc2ccc(OC)cc2)[C@H]2c3cc(C(=O)N(C)C)n(CCc4c[nH]c5ccc(O)cc45)c3C[C@H]2CN1C(=O)c1ccccc1 the results were KinaseGlo FLuc inactive, IMPase Li cell inactive, ALDH1A1 block inactive and HPGD inh inactive.
Screening O=C(NN=C1CCCC1)c1[nH]c2ccc(Cl)cc2c1-c1ccccc1 returned ALDH1A1 block 11µM.
`O=S(=O)(c1cccs1)N1CCC(CO)(Cc2cccc(F)c2)CC1` gave KinaseGlo FLuc inactive, IMPase Li cell inactive and ALDH1A1 block inconclusive.
O=C1CC(Nc2ccc(N3CCOCC3)cc2)C(=O)N1c1ccccc1F (centres undefined) was read as LMNA splice mod inactive, KinaseGlo FLuc inactive, IMPase Li cell inactive, ALDH1A1 block 14.1µM and HPGD inh inactive.
`CC(OC(=O)c1oc2ccccc2c1COc1ccccc1)C(N)=O` (centres undefined) gave LMNA splice mod inactive, KinaseGlo FLuc inactive, IMPase Li cell inactive and ALDH1A1 block 2.2µM.
For NNC(=O)c1cccc(COc2cccc(Br)c2)c1 the results were LMNA splice mod inactive, KinaseGlo FLuc inactive, IMPase Li cell inactive, ALDH1A1 block 3.16µM and HPGD inh inactive.
For N#Cc1ccccc1CN1C(=O)NC(Cc2c[nH]c3ccccc23)C1=O (centres undefined) the results were KinaseGlo FLuc inactive, IMPase Li cell inactive and ALDH1A1 block inactive.
`Cc1cc(NC(=O)CSc2nc3ccccc3c(=O)n2-c2ccccc2)no1` gave LMNA splice mod inactive, KinaseGlo FLuc inactive, IMPase Li cell 7.1µM, ALDH1A1 block inconclusive and HPGD inh inactive.
Screening COc1ccc(OCCSc2nc(N)cc(N)n2)cc1 returned LMNA splice mod inactive, KinaseGlo FLuc inactive, IMPase Li cell inactive, ALDH1A1 block inconclusive and HPGD inh 25µM.
For COc1ccccc1NC(=S)N/N=C/c1ccc(O)cc1 the results were LMNA splice mod inconclusive, KinaseGlo FLuc inactive, IMPase Li cell inactive, ALDH1A1 block inactive and HPGD inh inactive.
COCn1c(=O)c2c(nc(SC3=NCCS3)n2Cc2ccccc2C)n(COC)c1=O was read as LMNA splice mod inactive, KinaseGlo FLuc inactive, IMPase Li cell inactive, ALDH1A1 block 2.8µM and HPGD inh inactive.
For Cc1cc(C)c(NC(=O)C2CCCN2CCOC(=O)c2cccc([N+](=O)[O-])c2)c(C)c1 (centres undefined) the results were LMNA splice mod inactive, KinaseGlo FLuc inactive, IMPase Li cell inactive, ALDH1A1 block 40µM and HPGD inh inactive.
`COc1ccc(S(=O)(=O)N2CCC(C(=O)NCc3cccc(OC)c3)CC2)cc1` gave LMNA splice mod inactive, KinaseGlo FLuc inactive, IMPase Li cell inactive, ALDH1A1 block inactive and HPGD inh inactive.
`O=C(Cn1nnc(-c2ccccc2F)n1)Nc1ccc(C(=O)N2CCOCC2)cc1` gave LMNA splice mod inactive, KinaseGlo FLuc inactive, IMPase Li cell inactive, ALDH1A1 block inactive and HPGD inh 39.8µM.
`CCOC(=O)c1cc(C(=O)NC(C)c2ccccc2)c(C)[nH]c1=O` (centres undefined) gave LMNA splice mod inactive, KinaseGlo FLuc inactive, IMPase Li cell inactive and ALDH1A1 block inconclusive.
Screening CCOC(=O)c1ccc(NC(=S)N2CCN(CCN=CC3=C(O)CC(C)(C)CC3=O)CC2)cc1 returned LMNA splice mod inconclusive, KinaseGlo FLuc inactive, IMPase Li cell inactive and ALDH1A1 block 0.501µM.
Screening Cc1cnc(C(=O)Nc2ccc(C(C)C)cc2)cn1 returned LMNA splice mod inconclusive, KinaseGlo FLuc inactive, IMPase Li cell inactive and ALDH1A1 block inactive.
Screening Cc1ccc(C)c(N2CCN(CCCNC(=O)c3ccc4nc(C(C)C)oc4c3)CC2)c1 returned LMNA splice mod inactive.
For CCOC(=O)C1CCCN(C2CC(=O)N(c3ccc(C(C)C)cc3)C2=O)C1 (centres undefined) the results were KinaseGlo FLuc inactive, IMPase Li cell inactive and ALDH1A1 block 10µM.
Screening CCONc1ncnc2nonc12 returned LMNA splice mod inactive, KinaseGlo FLuc inactive, IMPase Li cell inactive, ALDH1A1 block inactive and HPGD inh inactive.
`COC(=O)c1sccc1NC(=S)N1CC(C)CC(C)C1` (centres undefined) gave LMNA splice mod inactive, KinaseGlo FLuc inactive, IMPase Li cell inactive, ALDH1A1 block 7.94µM and HPGD inh inconclusive.
`CCN1CCCC1CNC(=O)c1ccc(-n2c(=O)c(=O)[nH]c3ccccc32)cc1` (centres undefined) gave KinaseGlo FLuc inactive, ALDH1A1 block inactive and HPGD inh inactive.
For O=C(NCc1ccccc1)c1cccc(COc2ccc(Cl)cc2)c1 the results were LMNA splice mod inactive, KinaseGlo FLuc inactive, IMPase Li cell inactive, ALDH1A1 block inconclusive and HPGD inh inactive.
Screening COc1cc(/C=C/C(=O)O)cc(S(=O)(=O)NCCCC(=O)O)c1OC returned KinaseGlo FLuc inactive, IMPase Li cell inactive and ALDH1A1 block inconclusive.
For O=S(=O)(c1ccc(NC(=S)NN=C2CCCCC2)cc1)N1CCOCC1 the results were LMNA splice mod inactive, KinaseGlo FLuc inactive, IMPase Li cell inactive and ALDH1A1 block 14µM.

Source: PubChem BioAssay (National Center for Advancing Translational Sciences (NCATS))
